Bioassay records (PubChem BioAssay)
Shown is part of a subset that was picked to be rich in hits.
Pf Dd2 growth: blocks in vitro growth of P. falciparum Dd2. P. falciparum Dd2 growth, SYBR Green, 72 h. Potency, µM (top dose mostly 28.9 µM), inactives show at the top dose activity, negative = inhibition, actives largely listed as inhibitors. 120,000 compounds, 4.3% hits. AID 1347417; active means well fitted inhibition curve with a large enough effect;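 further: plate controls were DMSO vehicle for no effect and reference drug for full effect; nearly all actives have a fitted effect of over 65% in size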
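Infected erythrocytes (Dd2, 0.3% parasitemia, 2.5% hematocrit final) are added to compound in RPMI-1640/Albumax II medium, grown 72 h at 37C in low oxygen, then lysed with saponin/Triton-X containing SYBR Green and read by fluorescence.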
Active calls of the source: *; i = inactive; [ ] = dose if it differs, or a comment. Potency means the concentration at half of the fitted maximal effect.

SMILES | Pf Dd2 growth
COc1ccccc1CN1CC[C@@H]2OCC(=O)N(C(C)C)[C@H]2CC1 | -24%[44.1 µM]
Cc1nc2c(c(-c3ccc(Cl)cc3)n1)CCN(C(=O)Nc1ccccc1)CC2 | i
CCCCCNc1ncnc2c1CN(C1CCCNC1)C(=O)CN2C (configuration not stated) | 9%
COc1ccc(-c2ccccc2NC(=O)C2CCCN(Cc3ccccc3O)C2)cc1 (configuration not stated) | 2.8µM*
COc1ccc(-c2noc(-c3cccn3CC(=O)Nc3cccc(Cl)c3)n2)cc1F | 2.5µM*
CNC(=O)[C@@H]1C[C@H](Oc2ccccc2)CN1C(=O)c1ccc(OC)nc1OC | -15%
COc1cccc(-c2noc(CC3CCN(C(=O)c4ccccc4C)CC3)n2)c1 | i
CCC(CC)C(=O)N1CCC2(CC1)CC(N(Cc1ccc(F)cc1)C1CC1)CCO2 (configuration not stated) | -13%
CC(C)N1CCC[C@H]1c1nc(-c2ccc(N3CCN(C)CC3)nc2)no1 | 10µM*
COc1ccc(C(=O)Nc2nc3n(n2)C(c2ccc(Cl)cc2)C=C(c2ccccc2)N3)cc1OC (configuration not stated) | 7.9µM*
COc1ccc(CN2C[C@H]3CN(Cc4nccn4C)CCN3C2=O)cc1 | -6%[44.1 µM]
O=C(NCc1cccs1)c1ccc(Cn2c(SCc3cccc(F)c3)nc3cccnc32)cc1 | -5%
COc1ccc(NC(=O)CCC2CCN(C(=O)c3ccccc3)CC2)c(OC)c1 | -19%
OC1(c2csc(CN3CCOCC3)n2)CCN(Cc2ccc(C(F)(F)F)cc2)CC1 | 7%
COCCN1C(=O)c2cccn2CC1CNC(=O)Nc1ccc(OC)cc1 (configuration not stated) | 7%
COc1ccc(NC(=O)Cn2c(=O)n(-c3ccc(F)cc3)c(=O)c3c2cc(C)n3C)cc1 | -6%
CN(Cc1ccc(F)cc1)Cc1cccn1C | -29%[44.1 µM]
CC1=C[C@@H](CN2CCC(O)CC2)[C@H](C(C)C)C[C@H]1Cc1nnc(-c2ccc(N(C)C)cc2)o1 | 3.5µM*
COc1cc(CNC(C)C)ccc1OCC(O)CN1CCSCC1 (configuration not stated) | -17%
CC(C)c1noc(C2CCCN(S(=O)(=O)c3cn(C)cn3)CCC(=O)NCC2)n1 (configuration not stated) | i
CN1C(=O)C2(CCN(C(=O)c3cccc(F)c3)C2)c2ccccc21 (configuration not stated) | i
O=C1CC(c2ccccc2)N(Cc2ccccn2)CCCCCN1 (configuration not stated) | -17%
CCN(CC)CCNC(=O)C1CCCN(c2ncnc3onc(C)c23)C1 (configuration not stated) | -9%
Cc1ccc(N2C(=O)CS(=O)(=O)C23C(=O)N(Cc2ccc(Cl)cc2)c2ccccc23)cc1C (configuration not stated) | 2.2µM*
CC1(C(=O)Nc2ccccc2)COCc2cnc(Nc3ccccc3)nc21 (configuration not stated) | i
SMILES | Pf Dd2 growth
Cc1nn(-c2ccc(C(C)(C)C)cc2)c(C)c1[C@@H]1C=C[C@@H](NC(=O)NC(C)C)C1 | 10µM*
Cc1ccc(NC(=O)N[C@H]2C[C@@](O)(C(=O)N[C@H](CC(C)C)C(N)=O)C[C@@H](O)[C@@H]2O)cc1 | 15%
NC(=O)[C@@H]1CCCN1C(=O)C1CCN(c2nc(-c3ccccc3)nc3c2CCC3)CC1 | -20%
COc1ccc(Cl)cc1C(=O)N1CCC2(CC1)N=C(c1ccc(C)cc1)NO2 | i
COc1cccc(S(=O)(=O)N2CCC3(CC2)CC(OCC2CC2)CCO3)c1 (configuration not stated) | -2%
CC(=O)N1CCN(C(=O)C[C@@H]2c3nc(-c4ccsc4)sc3C[C@@H]3[C@](C)(CO)[C@H](O)CC[C@]32C)CC1 | -49%
CCNC(=O)Nc1ccc(OCC(=O)N2CCN(c3ccccc3Cl)CC2)nc1 | i
Clc1ccc(CNc2nc(-c3ccccc3)no2)cc1 | 11µM*
CC(C)CCN1CCC(N2CCN(S(C)(=O)=O)CC2)C1=O (configuration not stated) | 32%
C[C@H]1[C@@H]2[C@@H](O)C([C@H](C)C(=O)NCc3ccc(F)cc3)CC[C@@]2(C)CC[C@@H]1NC(=O)c1cnccn1 (some centres not stated) | 8.9µM*
COc1cccc(C(=O)NCC2(COc3cnccn3)C[C@@H](O)[C@@H](O)C2)c1 (some centres not stated) | -19%[44.1 µM]
O=C(Cn1c(=O)oc2ccccc21)NCc1ccc(Cl)cc1 | 6%
O=Cc1cccc(-c2ccccc2F)c1 | 2%[76.6 µM]
CC(=O)N1CCC(NC[C@H]2O[C@@H]3C[C@@H](CC(=O)NCc4cnn(C)c4)O[C@@H]3[C@@H]2O)CC1 | 7%
CCCN1CCCC2(Cc3ccccc3CN(C(=O)Cc3ccccc3)C2)C1 (configuration not stated) | 6.3µM*
Cc1cn2c(=O)cc(CN3CC(=O)N(C)c4ccccc4C3=O)nc2s1 | 3%
O=C(NC1CCN(Cc2ccccc2)CC1)c1ccc(Cn2c(=O)c3ccccc3n(Cc3ccccc3)c2=O)cc1 | -15%
CN1CCN(C(=O)Cc2c[nH]c3ncc(-c4cccc(O)c4)cc23)CC1 | -8%[44.1 µM]
COc1ccc(-n2nc(C3CCCN(C(=O)C(C)(C)C)C3)[nH]c2=O)cc1 (configuration not stated) | i
O=C(NCc1ccc(F)cc1)c1cc(-c2cnccc2Cl)c2cccn2n1 | 8.9µM*
COc1ccc(NC(=O)CSc2nc(-c3ccccc3)nc3cc(=O)[nH]n23)cc1 | i
CC(C)(C)CC(=O)N[C@@H]1C=C(C(=O)NCC(N)=O)C[C@@H](O)[C@@H]1O | -22%[44.1 µM]
CCOc1ccc(C(O)Cn2ccn3nc(-c4ccccc4C)cc3c2=O)cc1 (configuration not stated) | 13µM*
O=C(NC1CCCN(c2cc(-c3ccccc3)[nH]n2)C1)c1ccccc1F (configuration not stated) | i
CCc1ccc(CNCc2c(C(=O)O)n(Cc3ccc(C)cc3)c3cc(C)ccc23)cc1 | 5µM*
SMILES | Pf Dd2 growth
O=C(c1ccccn1)N1CCCCCCn2c(nnc2-c2ccc(F)cc2)CC1 | -22%
O=[N+]([O-])c1ccc(O)c(-c2ccnc3cc(-c4ccccc4)nn23)c1 | 10µM*
Cc1cnc(CCNC(=O)C2CCCC2)n1C1CC1 | i
CCOCc1nc(C2CCCN(C(=O)C3CCCCC3)C2)no1 (configuration not stated) | -8%
CC(=O)NCCCC(=O)N1CCOC2(CCN(C(=O)NC(C)C)CC2)C1 | 10%
CC(C)(C)n1nnnc1C1CC2(CCOCC2)C(=O)N1Cc1ccc(F)cc1F (configuration not stated) | 31%
Cc1ccc2nc(-c3ccc(C)o3)c(Nc3ccc4c(c3)OCCO4)n2c1 | -21%
Cn1c(C(=O)NCc2ccoc2)nc2nc(-c3ccccc3)c(Cl)cc21 | -5%[44.1 µM]
NCCC(=O)N1CCC(n2nccc2NC(=O)Nc2cccc(F)c2)CC1 | -10%
Cn1cc(Cl)cc1C(=O)N1CC[C@@]2(O)CCN(C(=O)C3CCC3)C[C@H]2C1 | -9%
CCCN1CCN(C(=O)Cn2c(-c3cccs3)cc3cc(F)ccc32)CC1 | -18%
CCCNC1(Cc2cc(-c3ccc(F)cc3)on2)COC1 | i
COc1cc(NC(=O)O[C@@H]2CC[C@]3(C)C(CC[C@@H](O)[C@H]3CC(=O)N3CCCC3)[C@]2(C)CO)cc(OC)c1OC (some centres not stated) | i
COc1ccccc1CC(=O)N1CCCc2ncc(C(=O)NC(c3ccccc3)c3ccccc3)cc21 | 0%
COc1ccc(CNC2CN(C(=O)OC(C)(C)C)C2)cc1 | -12%
COc1ccc(Cl)cc1-n1c(/C=C/c2cccc3ccccc23)nc2ccccc2c1=O | 9%
CC(C)CCNC(=O)C1CCc2sc(C(=O)N3CCCCC3)cc2C1 (configuration not stated) | i
Cc1ccc2c(CC(=O)N3CCOc4ccc(CN5CCOCC5)cc4C3)cc(=O)oc2c1 | i
Cc1noc(C)c1CCC(=O)N1CCCn2nc(C(O)CO)cc2C1 (configuration not stated) | -27%
